Values joined by “and” are separate entries in the source; they are usually repeats but may differ in a detail not shown here. Equal entries are not always repeated. Results filed as inconclusive are left out. Some structures have more than one record in an assay (separate samples or runs), and their calls can disagree. Active and inactive are the calls of the source. The call rests on the fitted dose curve; in most records, active means well fitted curve in the direction sought with a large enough effect; inconclusive means small, poorly fitted or top-dose-only effect, or another doubt; inactive means no such curve, though single readings can be large; an effect the other way counts as inactive or inconclusive.
What was measured:
CRL-7250 = normal cell line; test: Cytotoxic Profiling of Annotated Libraries Using Quantitative High-Throughput Screening (AID 1296008); conditions: Five cell lines viability, CellTiter-Glo ATP luminescence, 48-72 h; max response: hits give low values; further: nearly all actives have a fitted effect of over 60% in size; further: potency means the concentration at half of the fitted maximal effect
Method in brief: (§1)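 Compounds were pin-transferred onto cells and incubated 48 or 72 hr at 37 degree Celsius, 95% humidity. CellTiter-Glo was added, plates sat 10 min at room temperature, then ATP-coupled luminescence was imaged as the viability read-out.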

HEK293 = test: as above; conditions: Five cell lines viability, CellTiter-Glo ATP luminescence, 48-72 h; max response: hits give low values
Method in brief: as §1

HaCat [1] = test: as above; conditions: Five cell lines viability, CellTiter-Glo ATP luminescence, 48-72 h; max response: hits give low values
Method in brief: as §1

KB-3-1 = test: as above; conditions: Five cell lines viability, CellTiter-Glo ATP luminescence, 48-72 h; max response: hits give low values
Method in brief: as §1

NIH3T3 [2] = test: as above; conditions: Five cell lines viability, CellTiter-Glo ATP luminescence, 48-72 h; max response: hits give low values
Method in brief: as §1

HACAT [3] = test: qHTS assay to identify novel small-molecules to repurpose for Merkel cell carcinoma treatment (AID 1296009); conditions: MCC and control cell lines, CellTiter-Glo viability, 72 h; series mostly up to 44.8 µM; further: nearly all actives have a fitted effect of over 60% in size; further: potency means the concentration at half of the fitted maximal effect
Method in brief: (§2)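 Cells exposed to NPC (8-point) and MIPE (11-point) compound dilutions for 72 hr at 37 degree celsius; viability read by CellTiter-Glo luminescence, normalized to no-cell and DMSO in-plate controls.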

MCC-13 = test: as above; conditions: MCC and control cell lines, CellTiter-Glo viability, 72 h; series mostly up to 46 µM
Method in brief: as §2

MCC-26 = test: as above; conditions: MCC and control cell lines, CellTiter-Glo viability, 72 h; series mostly up to 46 µM
Method in brief: as §2

MKL-1 = test: as above; conditions: MCC and control cell lines, CellTiter-Glo viability, 72 h; series mostly up to 46 µM
Method in brief: as §2

UISO = test: as above; conditions: MCC and control cell lines, CellTiter-Glo viability, 72 h; series mostly up to 46 µM
Method in brief: as §2

WaGa = test: as above; conditions: MCC and control cell lines, CellTiter-Glo viability, 72 h; series mostly up to 46 µM
Method in brief: as §2

C33A = test: Primary qHTS to identify gynecologic anti-cancer compounds using libraries of approved drugs and bioactive compounds (AID 1345084); conditions: Gynecologic cancer cell panel viability, ATPlite luminescence, 48 h; series mostly up to 57.5 µM; further: nearly all actives have a fitted effect of over 55% in size
Method in brief: (§3)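 In this quantitative HTS, cell killing is estimated from loss of ATP-dependent luciferase light. Cells see five compound concentrations over a 48 h exposure.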

CASKI = test: as above; conditions: Gynecologic cancer cell panel viability, ATPlite luminescence, 48 h; series mostly up to 57.5 µM
Method in brief: as §3

HeLa = test: as above; conditions: Gynecologic cancer cell panel viability, ATPlite luminescence, 48 h; series mostly up to 57.5 µM
Method in brief: as §3

Hek293T [4] = test: as above; conditions: Gynecologic cancer cell panel viability, ATPlite luminescence, 48 h, control line for the selectivity index; series mostly up to 57.5 µM
Method in brief: as §3

HEK293T [5] = test: qHTS assay to identify novel small-molecules to repurpose for Merkel cell carcinoma treatment (AID 1296009); conditions: MCC and control cell lines, CellTiter-Glo viability, 72 h; at 44.8 µM (top of the series) unless noted; further: nearly all actives have a fitted effect of over 60% in size; further: potency means the concentration at half of the fitted maximal effect
Method in brief: as §2

MKL-2 = test: as above; conditions: MCC and control cell lines, CellTiter-Glo viability, 72 h; series mostly up to 46 µM
Method in brief: as §2

NIH3T3 [6] = test: as above; conditions: MCC and control cell lines, CellTiter-Glo viability, 72 h; at 44.8 µM (top of the series) unless noted
Method in brief: as §2

Es-2 = test: Primary qHTS to identify gynecologic anti-cancer compounds using libraries of approved drugs and bioactive compounds (AID 1345084); conditions: Gynecologic cancer cell panel viability, ATPlite luminescence, 48 h; series mostly up to 57.5 µM; further: nearly all actives have a fitted effect of over 55% in size
Method in brief: as §3

CAOV3 = test: as above; conditions: Gynecologic cancer cell panel viability, ATPlite luminescence, 48 h; series mostly up to 57.5 µM
Method in brief: as §3
On the % scale 0 is the no-effect control and ±100 the full control effect.

CS(=O)(=O)c1ccc(-c2cnc(N)c(C(=O)Nc3ccccc3)n2)cc1
active: Potency (HEK293) 11.6 µM | Potency (NIH3T3 [2]) 14.8 µM and 5.17 µM
inactive: max response (CRL-7250) -11% | outcome (CRL-7250) | max response (HaCat [1]) -14.1% | outcome (HaCat [1]) | outcome (KB-3-1) | Potency (HACAT [3]) | Potency (MCC-13) | Potency (MCC-26) | Potency (MKL-1) | Potency (UISO) | Potency (WaGa) | Potency (C33A) | Potency (CASKI) | Potency (HeLa) | Potency (Hek293T [4])

Clc1ccc2ncc(-c3cccc(NC4CNC4)n3)n2c1
inactive: outcome (CRL-7250) | outcome (HEK293) | outcome (HaCat [1]) | outcome (KB-3-1) | outcome (NIH3T3 [2]) | Potency (HACAT [3]) | outcome (HEK293T [5]) | Potency (MCC-13) | Potency (MCC-26) | Potency (MKL-2) | outcome (NIH3T3 [6]) | Potency (C33A) | Potency (CASKI) | Potency (Es-2) | Potency (HeLa) | Potency (Hek293T [4])
active: Potency (HEK293) 18.7 µM

CCCn1c(=O)c2[nH]c(-c3cnn(Cc4cccc(C(F)(F)F)c4)c3)nc2n(CC)c1=O
inactive: max response (CRL-7250) -9.35% | outcome (HEK293) | max response (HaCat [1]) -0.725% | outcome (HaCat [1]) | max response (KB-3-1) 0.919% | outcome (KB-3-1) | max response (NIH3T3 [2]) 1.05% | outcome (NIH3T3 [2]) | Potency (HACAT [3]) | outcome (HEK293T [5]) | Potency (MCC-13) | Potency (MCC-26) | Potency (MKL-1) | Potency (MKL-2) | outcome (NIH3T3 [6]) | Potency (UISO) | Potency (WaGa) | Potency (C33A) | Potency (CASKI) | Potency (Es-2) | Potency (HeLa) | Potency (Hek293T [4])

Cc1cc(Nc2ncnc3ccc(-c4ccc(CNCCS(C)(=O)=O)o4)cc23)ccc1Oc1ccn2ncnc2c1
inactive: max response (HEK293) -117% | max response (HaCat [1]) -107% | max response (KB-3-1) -26.8% | max response (NIH3T3 [2]) -81.1% | Potency (MCC-13) | Potency (MCC-26) | Potency (C33A) | Potency (CAOV3) | Potency (CASKI) | Potency (Es-2) | Potency (HeLa) | Potency (Hek293T [4])
active: Potency (CRL-7250) 3.32 µM and 23.1 µM | Potency (HEK293) 4.18 µM | Potency (KB-3-1) 11.8 µM | Potency (MKL-1) 14.8 µM | Potency (MKL-2) 18.7 µM | Potency (UISO) 14.8 µM | Potency (WaGa) 5.26 µM

CC(O)C1C(=O)N2C(C(=O)O)=C(SC3CNC(C(=O)N(C)C)C3)C(C)C12 (configuration not stated)
inactive: max response (CRL-7250) -9.97% and 0.421% | max response (HEK293) -5.51% and 0.11% | max response (HaCat [1]) 0.187% | outcome (HaCat [1]) | max response (KB-3-1) 5.3% | outcome (KB-3-1) | max response (NIH3T3 [2]) 0.991% and 3.69% | Potency (HACAT [3]) | Potency (MCC-13) | Potency (MCC-26) | Potency (MKL-1) | Potency (MKL-2) | Potency (UISO) | Potency (C33A) | Potency (CAOV3) | Potency (CASKI) | Potency (Es-2) | Potency (HeLa) | Potency (Hek293T [4])

Nc1nc(NCCNc2ncc(-n3ccnc3)c(-c3ccc(Cl)cc3Cl)n2)ccc1[N+](=O)[O-]
inactive: max response (CRL-7250) -3.28% | max response (HEK293) 4.96% | outcome (HaCat [1]) | outcome (KB-3-1) | max response (NIH3T3 [2]) 4.08% | outcome (NIH3T3 [2]) | Potency (HACAT [3]) | Potency (MCC-13) | Potency (MCC-26) | Potency (MKL-1) | Potency (MKL-2) | outcome (NIH3T3 [6]) | Potency (UISO) | Potency (WaGa) | Potency (CASKI) | Potency (Es-2) | Potency (Hek293T [4])
active: Potency (CRL-7250) 5.8 µM | Potency (KB-3-1) 20.6 µM

CN(C)c1nc(Cc2ccc(NC(=O)c3ccc4ccccc4c3)cc2)nc(Cl)c1CC(=O)O
inactive: max response (CRL-7250) 0.957% and -5.82% | max response (HEK293) -6.45% | outcome (HEK293) | max response (HaCat [1]) 3.96% | outcome (HaCat [1]) | outcome (KB-3-1) | max response (NIH3T3 [2]) 2.84% and 3.57% | Potency (HACAT [3]) | outcome (HEK293T [5]) | Potency (MCC-13) | Potency (MCC-26) | Potency (MKL-1) | Potency (MKL-2) | Potency (UISO) | Potency (WaGa) | Potency (C33A) | Potency (CAOV3) | Potency (CASKI) | Potency (Es-2) | Potency (HeLa) | Potency (Hek293T [4])

COc1ccc2c(c1)CC[C@@H](CN(C)CC(=O)O)[C@H]2c1ccccc1
inactive: max response (CRL-7250) -2.88% | max response (HEK293) 2.06% | max response (HaCat [1]) 0.39% | max response (KB-3-1) 2.76% | outcome (NIH3T3 [2]) | outcome (NIH3T3 [6]) | Potency (C33A) | Potency (CASKI) | Potency (Es-2) | Potency (HeLa) | Potency (Hek293T [4])
active: Potency (HEK293) 2.64 µM | Potency (KB-3-1) 3.32 µM | Potency (NIH3T3 [2]) 7.43 µM

CCOc1ccccc1OCCNC(C)Cc1ccc(OC)c(S(N)(=O)=O)c1 (configuration not stated)
inactive: max response (CRL-7250) 3.17% | outcome (CRL-7250) | max response (HEK293) -25.2% | max response (HaCat [1]) -9.05% | outcome (HaCat [1]) | max response (KB-3-1) 7.71% | outcome (KB-3-1) | max response (NIH3T3 [2]) -0.288% | outcome (NIH3T3 [2]) | Potency (HACAT [3]) | Potency (MCC-13) | Potency (MKL-1) | Potency (MKL-2) | outcome (NIH3T3 [6]) | Potency (UISO) | Potency (WaGa) | Potency (C33A) | Potency (CAOV3) | Potency (CASKI) | Potency (Es-2) | Potency (HeLa) | Potency (Hek293T [4])

CNC(=O)CN1CCC(Oc2cc3c(Nc4cccc(Cl)c4F)ncnc3cc2OC)CC1
inactive: max response (CRL-7250) -5.68% and -4.5% | max response (HEK293) 1% and -0.0643% | max response (HaCat [1]) -148% | max response (KB-3-1) 4.62% and 3.88% | Potency (MKL-2) | Potency (Es-2) | Potency (HeLa) | Potency (Hek293T [4])
active: Potency (HaCat [1]) 580 nM | Potency (NIH3T3 [2]) 26.4 µM and 16.4 µM | Potency (MCC-13) 3.32 µM | Potency (UISO) 0.118 µM

— PubChem BioAssay (NCATS)
